The source of these data is PubChem BioAssay (NCI).

Compounds without any hit were thinned out: in the full panel of roughly 83,000, 20% have a hit.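 Growth was measured after 48 h exposure to one concentration of compound in 96-well plates. Values under 10 count as active.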 Values without a mark were called inactive. Active and inactive are the calls of the source.

Some test systems named below: HCT-15 colon; HT29 colon; SNB-75 CNS; SNB-19 CNS; U251 CNS; PC-3 prostate; SK-MEL-5 melanoma; UACC-62 melanoma; LOX IMVI melanoma; SK-MEL-28 melanoma; SK-MEL-2 melanoma; EKVX NSCLC; SN12C renal; UO-31 renal; TK-10 renal; ACHN renal; CAKI-1 renal; CCRF-CEM leukemia; MOLT-4 leukemia.
What all share (experiment): NCI-60 one-dose screen, 48 h (100 = growth as untreated, 0 = no growth, -100 = all killed)
Holding throughout (details): 10 µM unless noted

Consider `CNC(=O)c1cccc(Cn2nc(C)c(NC(=O)c3ccc(COc4ccc(C(F)(F)F)cc4C)cc3)c2C)c1`, for which the growth in the experiment on HCT-15 colon is 55%; in the experiment with HT29 colon it was 44.4%; with SNB-75 CNS, 82.2%; with SNB-19 CNS, 46.8%; with U251 CNS, 44.4%; in the experiment with PC-3 prostate, 40.1%. In addition, the growth in the experiment on SK-MEL-5 melanoma was -16.8% (active); in the experiment with UACC-62 melanoma, 57%; with LOX IMVI melanoma it was 58%; in the experiment with SK-MEL-28 melanoma, 63.9%; in the experiment with SK-MEL-2 melanoma it was 48.9%; in the experiment with EKVX NSCLC, 34%. Also, the growth in the experiment on SN12C renal was 56.6%; in the experiment with UO-31 renal, 47.3%; in the experiment on TK-10 renal, 55.5%; in the experiment on ACHN renal it was 47.2%; in the experiment on CAKI-1 renal, 47%; in the experiment with CCRF-CEM leukemia, 54.4%. Further, in the experiment with MOLT-4 leukemia, the growth is 18%.
As to `CCCCCC(=O)Oc1ccc(/C(=C(/C)Cc2ccc(OC)cc2)c2ccc(OCCCN(C)C)cc2)cc1`, the growth is 24.6% in the experiment with HCT-15 colon; 10.8% with HT29 colon; 77% in the experiment with SNB-75 CNS; 84.1% in the experiment with SNB-19 CNS; 56.2% with U251 CNS; 86.2% with PC-3 prostate. The growth is 63.5% in the experiment on SK-MEL-5 melanoma; 47.7% with UACC-62 melanoma; 50.7% in the experiment with LOX IMVI melanoma; -1.63% (active) with SK-MEL-28 melanoma; 114% in the experiment with SK-MEL-2 melanoma; 88.7% with EKVX NSCLC. In addition, the growth was 79.5% in the experiment with SN12C renal; 58.6% with UO-31 renal; 100% in the experiment with TK-10 renal; 91.9% in the experiment with ACHN renal; 78.3% with CAKI-1 renal; 68.1% in the experiment with CCRF-CEM leukemia. In the experiment on MOLT-4 leukemia, the growth was 53.5%.
With `CC(=O)c1ccc(NS(=O)(=O)c2cccc(C(=O)Nc3ccc(Br)cc3)c2)cc1`, the growth in the experiment with HCT-15 colon is 68.2% [25 µM]; in the experiment on HT29 colon it was 87.4% [25 µM]; in the experiment with SNB-75 CNS, 78.3% [25 µM]; in the experiment on SNB-19 CNS it was 60.4% [25 µM]; with U251 CNS it was 70.8% [25 µM]; with PC-3 prostate, 60.4% [25 µM]. The growth is -19.8% [25 µM] (active) in the experiment with SK-MEL-5 melanoma; 26.5% [25 µM] in the experiment with UACC-62 melanoma; 62.7% [25 µM] in the experiment with LOX IMVI melanoma; 77.9% [25 µM] in the experiment with SK-MEL-28 melanoma; 41% [25 µM] in the experiment with SK-MEL-2 melanoma; 34.2% [25 µM] with EKVX NSCLC. For the same molecule, the growth in the experiment on SN12C renal is 64.7% [25 µM]; in the experiment with UO-31 renal it was 53.8% [25 µM]; with TK-10 renal, 91.3% [25 µM]; with ACHN renal, 73.3% [25 µM]; in the experiment with CAKI-1 renal, 52.8% [25 µM]; with CCRF-CEM leukemia it was 61.6% [25 µM]. Also, the growth in the experiment on MOLT-4 leukemia was 53.7% [25 µM].
Turning to `CC(=O)OC[C@]12CC[C@@H](C(=O)CBr)[C@@H]1[C@H]1CC[C@@H]3[C@@]4(C)CC[C@H](OC(C)=O)C(C)(C)[C@@H]4CC[C@@]3(C)[C@]1(C)CC2`, the growth with HCT-15 colon is 97.1%; in the experiment with HT29 colon, 91.8%; in the experiment on SNB-75 CNS, 84.4%; with SNB-19 CNS, 114%; with U251 CNS, 96.7%; in the experiment on PC-3 prostate, 75.8%. The growth in the experiment with SK-MEL-5 melanoma was 75.1%; in the experiment on UACC-62 melanoma, 84.9%; in the experiment with LOX IMVI melanoma, -69.6% (active); in the experiment with SK-MEL-28 melanoma, 99.8%; in the experiment on SK-MEL-2 melanoma, 92.3%; in the experiment with EKVX NSCLC, 107%. In addition, the growth in the experiment with SN12C renal was 87%; in the experiment on UO-31 renal, 90.7%; with TK-10 renal, 108%; in the experiment on ACHN renal, 98.8%; in the experiment with CAKI-1 renal, 77.4%; with CCRF-CEM leukemia it was -17.4% (active). Further, in the experiment with MOLT-4 leukemia, the growth was -5.01% (active).
Turning to `O=S(=O)(NCCNc1nccc(-c2c(-c3cccc(F)c3)nc3sccn23)n1)c1ccc(Cl)cc1`, the growth in the experiment with HCT-15 colon was 31.8%; in the experiment with HT29 colon it was 36%; with SNB-75 CNS, 78.9%; with SNB-19 CNS, 66.5%; in the experiment on U251 CNS, 55.2%; in the experiment on PC-3 prostate it was 56.9%. Besides, the growth in the experiment on SK-MEL-5 melanoma was 36.5%; with UACC-62 melanoma, 44.3%; in the experiment on LOX IMVI melanoma it was 43.7%; with SK-MEL-28 melanoma, 74.7%; in the experiment with SK-MEL-2 melanoma, 79.8%; with EKVX NSCLC, 66.3%. Also, the growth was 48.7% in the experiment on SN12C renal; 23.8% with UO-31 renal; 88.5% in the experiment with TK-10 renal; 35.7% in the experiment on ACHN renal; 41.1% in the experiment with CAKI-1 renal; 50.4% in the experiment with CCRF-CEM leukemia. The growth with MOLT-4 leukemia is 46.8%.
With `O=Cc1cc2ccccc2nc1Oc1ccc(C(F)(F)F)cc1`, the growth in the experiment with HCT-15 colon was 80.8%; with HT29 colon it was 94.1%; in the experiment on SNB-75 CNS, 83.2%; in the experiment with SNB-19 CNS, 90.7%; in the experiment on U251 CNS, 81.6%; in the experiment with PC-3 prostate it was 67.8%. The growth was 94.5% in the experiment on SK-MEL-5 melanoma; 72.5% in the experiment with UACC-62 melanoma; 74.3% in the experiment with LOX IMVI melanoma; 107% in the experiment with SK-MEL-28 melanoma; 101% in the experiment with SK-MEL-2 melanoma; 82.4% with EKVX NSCLC. In addition, the growth is 70.5% with SN12C renal; 35.1% in the experiment with UO-31 renal; 98% in the experiment on TK-10 renal; 87.7% in the experiment with ACHN renal; 63.4% in the experiment with CAKI-1 renal; 6.98% (active) in the experiment with CCRF-CEM leukemia. For the same molecule, the growth with MOLT-4 leukemia is 60.5%.
Regarding `COc1cc2c(cc1OC)C(=O)/C(=C/c1cc(C)c(O)c(C)c1)S2`, the growth in the experiment with HCT-15 colon was 18.7%; with HT29 colon, 83.2%; in the experiment with SNB-75 CNS it was 24%; in the experiment with SNB-19 CNS it was 38.7%; with U251 CNS, 27.2%; with PC-3 prostate it was 38.4%. For the same molecule, the growth in the experiment with SK-MEL-5 melanoma is 21.3%; in the experiment on UACC-62 melanoma, 43.3%; in the experiment on LOX IMVI melanoma, 44.2%; with SK-MEL-28 melanoma, 65%; with SK-MEL-2 melanoma it was 42.6%; in the experiment with EKVX NSCLC it was 40.8%. Further, the growth in the experiment on SN12C renal is 50.4%; in the experiment on UO-31 renal it was 54.8%; in the experiment with TK-10 renal it was 66%; in the experiment on ACHN renal it was 45.3%; with CAKI-1 renal, 43.9%; with CCRF-CEM leukemia, 17.1%. Besides, the growth in the experiment with MOLT-4 leukemia is 24.5%.
